We go through eleven sequences from PMC8384837, “Expanding the binding specificity for RNA recognition by a PUF domain”.

Where a chain is given by its changes, count along the chain named.

Holding throughout (test): yeast three-hybrid, YBZ-1, SC-Leu-His + 0.5 mM 3-AT, 4 days
What all share (settings): tags: N-Gal4 AD-HA kept; label: inside an RPR1-promoter hybrid RNA with tandem MS2 sites; ssRNA

In one experiment the target is PUM1 PUF domain R3-IFR (Homo sapiens, UniProt Q14671 828-1176, C935I;R936F;Q939R). In short, it runs like this: (§1)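 The interaction score is the log change in how often each variant appears, from input to selection. Frequencies came from PCR-amplified, Illumina-sequenced repeat regions of Pumilio-1 PUF domain libraries grown in strain YBZ-1 (LexA–MS2 coat fusion, HIS3 reporter) alongside matching RNA elements. Input plates were SC-Leu and selection plates were SC-Leu-His + 0.5 mM 3-AT, each for four days, and the log2 calculation used a pseudocount of 1 where a variant was absent.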

The next experiment addresses PUM1 PUF domain R3-RRP (Homo sapiens, UniProt Q14671 828-1176, C935R;Q939P). In short, it runs like this:
as §1

For the next experiment, the target named is T1, PUM1 PUF domain R6-EWG (Homo sapiens, UniProt Q14671 828-1176, N1043E;Y1044W;Q1047G).
T1 sequence: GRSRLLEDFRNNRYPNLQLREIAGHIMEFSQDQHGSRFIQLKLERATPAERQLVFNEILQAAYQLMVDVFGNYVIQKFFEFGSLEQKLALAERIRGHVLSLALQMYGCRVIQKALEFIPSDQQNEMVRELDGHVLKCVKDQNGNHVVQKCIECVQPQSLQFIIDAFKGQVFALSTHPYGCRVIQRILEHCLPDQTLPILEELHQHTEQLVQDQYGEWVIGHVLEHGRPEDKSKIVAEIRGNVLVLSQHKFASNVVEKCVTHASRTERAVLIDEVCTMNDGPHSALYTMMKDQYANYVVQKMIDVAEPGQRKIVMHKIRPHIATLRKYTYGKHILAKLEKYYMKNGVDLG
In short, it runs like this:
as §1

For a further experiment, the target named is T2, PUM1 PUF domain R6-VWM (Homo sapiens, UniProt Q14671 828-1176, N1043V;Y1044W;Q1047M).
T2 sequence: T1 sequence with E216V, G220M
In short, it runs like this: as §1

Another experiment deals with T3, PUM1 PUF domain R6-RYG (Homo sapiens, UniProt Q14671 828-1176, N1043R;Q1047G).
T3 sequence: T1 sequence with E216R, W217Y
In short, it runs like this: as §1

In a further experiment the target is T4, PUM1 PUF domain R6-AWV (Homo sapiens, UniProt Q14671 828-1176, N1043A;Y1044W;Q1047V).
T4 sequence: T1 sequence with E216A, G220V
In short, it runs like this:
as §1

The next experiment addresses PUM1 PUF domain R8-QFR (Homo sapiens, UniProt Q14671 828-1176, N1122Q;Y1123F;Q1126R). In short, it runs like this:
as §1

The next experiment concerns the target PUM1 PUF domain R8-QYP (Homo sapiens, UniProt Q14671 828-1176, N1122Q;Q1126P). In short, it runs like this:
as §1

In a further experiment the target is PUM1 PUF domain R8-RRR (Homo sapiens, UniProt Q14671 828-1176, N1122R;Y1123R;Q1126R). In short, it runs like this:
as §1

A further experiment concerns the target PUM1 PUF domain R4-GHW (Homo sapiens, UniProt Q14671 828-1176, N971G;Q975W). In short, it runs like this:
as §1

In a further experiment the target is PUM1 PUF domain R4-CMN (Homo sapiens, UniProt Q14671 828-1176, N971C;H972M;Q975N). In short, it runs like this:
as §1

The target in the next experiment is PUM1 PUF domain R8-RRY (Homo sapiens, UniProt Q14671 828-1176, N1122R;Y1123R;Q1126Y). The essentials: as §1
Another experiment concerns the target PUM1 PUF domain R4-WGV (Homo sapiens, UniProt Q14671 828-1176, N971W;H972G;Q975V). In short, it runs like this:
as §1

The target in a further experiment is T5, PUM1 PUF domain R6-DWG (Homo sapiens, UniProt Q14671 828-1176, N1043D;Y1044W;Q1047G).
T5 sequence: T1 sequence with E216D
In short, it runs like this: as §1

The target in a further experiment is PUM1 PUF domain R5-GSE (Homo sapiens, UniProt Q14671 828-1176, C1007G;R1008S;Q1011E). In short, it runs like this:
as §1

In another experiment the target is PUM1 PUF domain R2-KLV (Homo sapiens, UniProt Q14671 828-1176, N899K;Y900L;Q903V). The essentials: as §1
Experiment [1] has as its target T6, PUM1 PUF domain R1-QFR R2-VFQ R6-SWD (Homo sapiens, UniProt Q14671 828-1176, S863Q;R864F;Q867R;N899V;Y900F;N1043S;Y1044W;Q1047D).
T6 sequence: T1 sequence with S36Q, R37F, Q40R, N72V, Y73F, E216S, G220D
The essentials: as §1

The target in another experiment is PUM1 PUF domain R7-LSV (Homo sapiens, UniProt Q14671 828-1176, S1079L;N1080S;E1083V). In short, it runs like this:
as §1

The target of another experiment is PUM1 PUF domain R7-LYW (Homo sapiens, UniProt Q14671 828-1176, S1079L;N1080Y;E1083W). The essentials:
as §1

The target of the next experiment is PUM1 PUF domain R4-QPA (Homo sapiens, UniProt Q14671 828-1176, N971Q;H972P;Q975A). The essentials:
as §1

Consider “GGCUAGAACUAGUGGAUCCCCCGGCGCCCGGCGGCUCGAGCCCGGGUAAGUGUAAGUAGUCUGCAUGCCGCCGGGCGCCAUGCCUGCAGGUCGACUCUAGAAAACAUG”, for which the binding signal with PUM1 PUF domain R3-IFR was 5.53 log2 enrichment (interaction score).

Turning to “GGCUAGAACUAGUGGAUCCCCCGGCGCCCGGCGGCUCGAGCCCGGGUAAGUGUAAUUAGUCUGCAUGCCGCCGGGCGCCAUGCCUGCAGGUCGACUCUAGAAAACAUG”, the binding signal in the experiment with PUM1 PUF domain R3-IFR is 3.8 log2 enrichment (interaction score); in the experiment with PUM1 PUF domain R3-RRP it was 4.3 log2 enrichment (interaction score).

As for “GGCUAGAACUAGUGGAUCCCCCGGCGCCCGGCGGCUCGAGCCCGGGUAAGUGAAAAUAGUCUGCAUGCCGCCGGGCGCCAUGCCUGCAGGUCGACUCUAGAAAACAUG”, the binding signal with PUM1 PUF domain R6-EWG is 1.75 log2 enrichment (interaction score); in the experiment with PUM1 PUF domain R6-VWM it was 6.06 log2 enrichment (interaction score); in the experiment with PUM1 PUF domain R6-RYG, 0.78 log2 enrichment (interaction score); in the experiment with PUM1 PUF domain R6-AWV, 2.78 log2 enrichment (interaction score).

“GGCUAGAACUAGUGGAUCCCCCGGCGCCCGGCGGCUCGAGCCCGGGUAAGUGUAAAUAGUCUGCAUGCCGCCGGGCGCCAUGCCUGCAGGUCGACUCUAGAAAACAUG”: the binding signal with PUM1 PUF domain R6-EWG was 4.03 log2 enrichment (interaction score); with PUM1 PUF domain R6-VWM, 4.44 log2 enrichment (interaction score); with PUM1 PUF domain R8-QFR it was 4.27 log2 enrichment (interaction score); with PUM1 PUF domain R8-QYP it was 2.62 log2 enrichment (interaction score); with PUM1 PUF domain R8-RRR it was 5.23 log2 enrichment (interaction score); with PUM1 PUF domain R4-GHW, 5.62 log2 enrichment (interaction score). The binding signal with PUM1 PUF domain R4-CMN was 3.59 log2 enrichment (interaction score); with PUM1 PUF domain R6-RYG, 2.84 log2 enrichment (interaction score); with PUM1 PUF domain R8-RRY, 0.87 log2 enrichment (interaction score); with PUM1 PUF domain R4-WGV it was 3.11 log2 enrichment (interaction score); in the experiment with PUM1 PUF domain R6-DWG, 4.07 log2 enrichment (interaction score).

Consider “GGCUAGAACUAGUGGAUCCCCCGGCGCCCGGCGGCUCGAGCCCGGGUAAGUGUGAAUAGUCUGCAUGCCGCCGGGCGCCAUGCCUGCAGGUCGACUCUAGAAAACAUG”, for which, in the experiment with PUM1 PUF domain R5-GSE, the binding signal is 3.41 log2 enrichment (interaction score).

With “GGCUAGAACUAGUGGAUCCCCCGGCGCCCGGCGGCUCGAGCCCGGGUAAGUGUAAAGAGUCUGCAUGCCGCCGGGCGCCAUGCCUGCAGGUCGACUCUAGAAAACAUG”, the binding signal with PUM1 PUF domain R2-KLV was 6.33 log2 enrichment (interaction score).

Consider “GGCUAGAACUAGUGGAUCCCCCGGCGCCCGGCGGCUCGAGCCCGGGUAAGUGGAAAACGUCUGCAUGCCGCCGGGCGCCAUGCCUGCAGGUCGACUCUAGAAAACAUG”, for which the binding signal in experiment [1] is 5 log2 enrichment (interaction score).

With “GGCUAGAACUAGUGGAUCCCCCGGCGCCCGGCGGCUCGAGCCCGGGUAAGUUUAAAUAGUCUGCAUGCCGCCGGGCGCCAUGCCUGCAGGUCGACUCUAGAAAACAUG”, the binding signal with PUM1 PUF domain R7-LSV was 4.05 log2 enrichment (interaction score); with PUM1 PUF domain R7-LYW, 4.45 log2 enrichment (interaction score).

As for “GGCUAGAACUAGUGGAUCCCCCGGCGCCCGGCGGCUCGAGCCCGGGUAAGUGUACAUAGUCUGCAUGCCGCCGGGCGCCAUGCCUGCAGGUCGACUCUAGAAAACAUG”, the binding signal was 4.34 log2 enrichment (interaction score) with PUM1 PUF domain R4-GHW and 3.2 log2 enrichment (interaction score) with PUM1 PUF domain R4-WGV.

Regarding “GGCUAGAACUAGUGGAUCCCCCGGCGCCCGGCGGCUCGAGCCCGGGUAAGCGUAAAUAGUCUGCAUGCCGCCGGGCGCCAUGCCUGCAGGUCGACUCUAGAAAACAUG”, the binding signal was 5.16 log2 enrichment (interaction score) with PUM1 PUF domain R8-QFR, 5.62 log2 enrichment (interaction score) with PUM1 PUF domain R8-RRR and 2.72 log2 enrichment (interaction score) in the experiment with PUM1 PUF domain R8-RRY.

For the sequence “GGCUAGAACUAGUGGAUCCCCCGGCGCCCGGCGGCUCGAGCCCGGGUAAGUGUAUAUAGUCUGCAUGCCGCCGGGCGCCAUGCCUGCAGGUCGACUCUAGAAAACAUG”, the binding signal was 3.55 log2 enrichment (interaction score) with PUM1 PUF domain R4-QPA, 4.35 log2 enrichment (interaction score) with PUM1 PUF domain R4-GHW and 3.61 log2 enrichment (interaction score) with PUM1 PUF domain R4-WGV.
